Screens from PubChem BioAssay.
Rows were chosen to be rich in hits. Some 10% of all compounds tested hit in one or more screens of this group.
KB-3-1 tox: KB-3-1 parental cell cytotoxicity. hit rate 1.4% among 400,000. Potency, µM (top dose mostly 46.1 µM), usual class: cytotoxic. AID 1347075. KB-3-1 viability, CellTiter-Glo ATP luminescence, 72 h; further: on the % scale 0 is the no-effect control and ±100 the full control effect; nearly all actives have a fitted effect of over 60% in size
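KB-3-1 parental drug-naive adenocarcinoma cells in DMEM/10% FBS, incubated 72 h at 37 C with pin-transferred compounds across a concentration series. Viability by CellTiter-Glo luminescence; concentration-response curves fitted after normalization.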
MCF10A rereplic: DNA re-replication induction in MCF 10a cells; MCF 10A DNA re-replication, Hoechst nuclear intensity, 48 h; Potency, µM (titrated, usually from 46.1 µM), inactives show top-dose activity, positive = re-replication, most hits filed as activators; hit rate 2.9% among 350,000; further: % of control where 0% means no effect; nearly all actives have a fitted effect of over 50% in size
KB-V1 cytotox: kills drug-selected multidrug resistant KB-V1 cells; KB-V1 MDR cells viability, CellTiter-Glo, 72 h; Potency, µM (top dose mostly 46.1 µM), most hits filed as cytotoxic; hit rate 3.4% among 400,000; further: on the % scale 0 is the no-effect control and ±100 the full control effect; nearly all actives have a fitted effect of over 60% in size
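KB-V1 MDR subline cells in DMEM (phenol-red free, 10% FBS) exposed to compounds in qHTS concentration series for 72 h at 37 degrees C. Viability read by CellTiter-Glo luminescence; concentration-effect curves fitted after normalization and correction.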
SW480 rerep: induces DNA re-replication in SW480 colon adenocarcinoma cells; AID 624297; Potency, µM (titrated, usually from 46.1 µM), inactives show at the highest dose re-replication activation, most hits filed as activators; SW480 DNA re-replication, Hoechst DNA content imaging, 48 h; hit rate 1.8% among 340,000; further: % of control where 0% means no effect; nearly all actives have a fitted effect of over 55% in size
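Hoechst fluorescence of nuclei (405 nm excitation, 500-530 nm emission) measured by plate-scanning imager after 48 hr compound exposure at 37 C; re-replication scored as increased number of nuclei with elevated intensity.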
Gal4-VP16 FLuc: counter-screen for ROR gamma inhibitors: Gal4-VP16 reporter; Drosophila S2 Gal4-VP16 UAS-luciferase, luminescence, 20 h; Potency, µM (series often up to 53.6 µM), without a hit: top-dose activity, negative = inhibition, actives largely listed as inhibitors; hit rate 3.5% among 310,000;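 further: Gal4-VP16 expression switched on by copper sulfate through the metallothionein promoter; on the % scale 0 is the no-effect control and ±100 the full control effect; nearly all actives have a fitted effect of over 50% in size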
RORg inh: inhibitors of mouse ROR gamma transcriptional activity; P51450; hit rate 5.4% among 310,000; Drosophila S2 Gal4-RORgamma UAS-luciferase reporter, 20 h; Potency, µM (series often up to 53.6 µM), inactives show top-dose activity change, negative = inhibition, most hits filed as inhibitors; further: on the % scale 0 is the no-effect control and ±100 the full control effect; nearly all actives have a fitted effect of over 60% in size
Target sequence (P51450 whole entry, looked up, the tested form may be a part): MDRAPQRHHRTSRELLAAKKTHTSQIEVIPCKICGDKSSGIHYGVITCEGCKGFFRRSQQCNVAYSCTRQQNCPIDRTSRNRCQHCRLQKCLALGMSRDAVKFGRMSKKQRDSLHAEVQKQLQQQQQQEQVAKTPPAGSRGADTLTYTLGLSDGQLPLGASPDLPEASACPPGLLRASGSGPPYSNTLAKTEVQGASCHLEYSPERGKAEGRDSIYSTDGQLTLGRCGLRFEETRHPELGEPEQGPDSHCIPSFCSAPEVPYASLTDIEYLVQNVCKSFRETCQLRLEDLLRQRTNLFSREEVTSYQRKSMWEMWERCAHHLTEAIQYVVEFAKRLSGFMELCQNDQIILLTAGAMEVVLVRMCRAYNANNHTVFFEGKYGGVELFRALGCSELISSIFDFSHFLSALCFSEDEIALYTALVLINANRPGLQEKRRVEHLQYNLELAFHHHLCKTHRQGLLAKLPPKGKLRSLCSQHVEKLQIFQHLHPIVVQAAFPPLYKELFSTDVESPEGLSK
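Drosophila Schneider cells stably carrying a metallothionein-driven Gal4 DBD–ROR gamma fusion and a UAS-Photinus luciferase reporter were exposed to compound for 1 hr, then induced with copper sulfate (700 uM final) for 20 hr at ambient temperature before luminescence reading.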
Starred values were filed as active, the others as inactive; [ ] = dose if it differs, or a comment. The call rests on the fitted dose curve; in most records, active means well fitted curve in the direction sought with a large enough effect; inconclusive means small, poorly fitted or top-dose-only effect, or another doubt; inactive means no such curve, though single readings can be large; an effect the other way counts as inactive or inconclusive. Potency means the concentration at half of the fitted maximal effect.

Results for COc1ccc(Br)cc1CN1CCCC(C(=O)N2CCCCC2)C1 (stereo not drawn) ?
KB-3-1 tox: inactive; MCF10A rereplic: 15.0%; KB-V1 cytotox: inactive; SW480 rerep: 1.6%; Gal4-VP16 FLuc: -0.5%; RORg inh: 14.4%

What do the screens show for `Cc1ccc(NC(=O)CC(C)S(=O)(=O)c2ccc3c(c2)NC(=O)CO3)cc1Cl` (stereo not drawn)?
KB-3-1 tox: inactive; KB-V1 cytotox: inactive

How did OC[C@@H]1CN(Cc2ccco2)C[C@H](n2cnc3c(NC4CC4)ncnc32)O1 do in these assays?
KB-3-1 tox: inactive; KB-V1 cytotox: inactive

How did Cc1ccc(NNC(=O)C(=O)N2CCCCC2)cc1 do in these assays?
KB-3-1 tox: inactive; MCF10A rereplic: 6.51µM*; KB-V1 cytotox: inactive; SW480 rerep: 20.1%; Gal4-VP16 FLuc: -3.5%; RORg inh: inconclusive

Results for O=C(Nc1ccccc1-c1ccccc1)C1CCCN(c2ncccn2)C1 (stereo not drawn) ?
KB-3-1 tox: inactive; MCF10A rereplic: -2.5%; KB-V1 cytotox: 20.6µM*; SW480 rerep: 0.2%; Gal4-VP16 FLuc: -5.8%; RORg inh: 29.7%

How did COc1ccc(C(=O)N/N=C/C(=O)c2ccccc2)cc1 do in these assays?
KB-3-1 tox: inactive; MCF10A rereplic: 14.5%; KB-V1 cytotox: inactive; SW480 rerep: 4.8%

What do the screens show for `O=C(CCC(=O)N1CCOCC1)NCCc1ccc(F)cc1`?
KB-3-1 tox: inactive; MCF10A rereplic: 8.3%; KB-V1 cytotox: inactive; SW480 rerep: 4.4%

What do the screens show for `COc1ccc2c(c1)sc1ncc(C(=O)NCc3cccc(C)c3)c(=O)n12`?
KB-3-1 tox: inactive; KB-V1 cytotox: inconclusive

What do the screens show for `CCOc1ccc(NC(=O)Cn2c(=O)n(CC(=O)NCc3ccccc3Cl)c(=O)c3sccc32)cc1`?
KB-3-1 tox: inactive; KB-V1 cytotox: inactive

How did CCCC[C@@H]1CCCO[C@@](C(=O)NCC2CC2)(C(F)(F)F)C1 do in these assays?
Gal4-VP16 FLuc: -2.3%; RORg inh: -21.4%

How did COc1ccc(COC(=O)c2cccc(S(=O)(=O)N3CCN(C(C)=O)CC3)c2)cc1 do in these assays?
KB-3-1 tox: inactive; MCF10A rereplic: 14.9%; KB-V1 cytotox: inactive; SW480 rerep: -5.1%

What do the screens show for `CC(C)n1c(NCc2nc3ccccc3n2C)nc2ccccc21`?
KB-3-1 tox: inactive; MCF10A rereplic: 4.1%; KB-V1 cytotox: inactive; SW480 rerep: 2.1%; Gal4-VP16 FLuc: inconclusive; RORg inh: inconclusive

How did COc1ccc2oc(=N)c(C(=O)Nc3cccc(C)c3C)cc2c1 do in these assays?
KB-3-1 tox: inactive; MCF10A rereplic: 5.4%; KB-V1 cytotox: inactive; SW480 rerep: -6.3%; Gal4-VP16 FLuc: -28.3%; RORg inh: 3.16µM*

How did O=C(CCCc1nc(-c2ccc(Cl)cc2)no1)N1CCOCC1 do in these assays?
KB-3-1 tox: inconclusive; MCF10A rereplic: 2.5%; KB-V1 cytotox: 9.2µM*; SW480 rerep: -11.2%; Gal4-VP16 FLuc: -10.3%; RORg inh: -14.0%

What do the screens show for `OC(CNC1CCCC1)COc1ccc(-c2ccccc2)cc1` (stereo not drawn)?
KB-3-1 tox: 20.6µM*; MCF10A rereplic: inconclusive; KB-V1 cytotox: inconclusive; SW480 rerep: inconclusive; Gal4-VP16 FLuc: 4.0%; RORg inh: -24.0%

Results for S=C(NCc1ccco1)NC1CCCc2ccccc21 (stereo not drawn) ?
KB-3-1 tox: inactive; MCF10A rereplic: 5.9%; KB-V1 cytotox: inconclusive; SW480 rerep: -20.6%; Gal4-VP16 FLuc: 12.6µM*; RORg inh: 4.47µM*

How did CCN(Cc1ccccc1)C(=O)C1CCC(CNS(=O)(=O)c2ccc3c(c2)CCCC(=O)N3)CC1 (stereo not drawn) do in these assays?
KB-3-1 tox: inconclusive; KB-V1 cytotox: inactive

Results for O=C(NCC(c1cccs1)N1CCOCC1)c1cc(-c2ccc(F)cc2)nc2ccccc12 (stereo not drawn) ?
KB-3-1 tox: inactive; MCF10A rereplic: 7.9%; KB-V1 cytotox: 20.6µM*; SW480 rerep: 12.0%; Gal4-VP16 FLuc: -12.6%; RORg inh: 5.0%

What do the screens show for `COc1ccc(-c2cc(-c3cc(C)ccc3O)[nH]n2)cc1`?
KB-3-1 tox: inconclusive; MCF10A rereplic: 18.4µM*; KB-V1 cytotox: inconclusive; SW480 rerep: inconclusive; Gal4-VP16 FLuc: inconclusive; RORg inh: 3.98µM*

How did CCc1ccc(/C=C2\SC(=S)N(CCCC(=O)Nc3cc(C)on3)C2=O)cc1 do in these assays?
KB-3-1 tox: inactive; KB-V1 cytotox: inactive

What do the screens show for `O=S(=O)(c1ccccc1)N(CC1CO1)c1cccc2ccccc12` (stereo not drawn)?
KB-3-1 tox: inactive; MCF10A rereplic: inconclusive; KB-V1 cytotox: inactive; SW480 rerep: 20.6µM*; Gal4-VP16 FLuc: 16.0%; RORg inh: inconclusive

What do the screens show for `O=C1N[C@@H](Cc2ccccc2)C(=O)N2CCCC12` (stereo partly drawn)?
KB-3-1 tox: inactive; MCF10A rereplic: 6.1%; KB-V1 cytotox: inactive; SW480 rerep: -4.5%; Gal4-VP16 FLuc: 2.6%[96.6 µM]; RORg inh: -11.4%[96.6 µM]

How did CCNc1nc(NCC)nc(SCCOC(=O)Nc2ccc(Cl)cc2Cl)n1 do in these assays?
KB-3-1 tox: inactive; MCF10A rereplic: 18.4µM*; KB-V1 cytotox: inactive; SW480 rerep: -1.8%; Gal4-VP16 FLuc: inconclusive; RORg inh: inconclusive

What do the screens show for `CCc1ccc(C(=O)CSc2nnc(C3CC3)n2C2CC2)cc1`?
KB-3-1 tox: inactive; MCF10A rereplic: 14.7%; KB-V1 cytotox: 11.6µM*; SW480 rerep: -2.7%

Results for COc1cccc(C=C2Cc3ccccc3C2=O)c1 ?
KB-3-1 tox: inactive; KB-V1 cytotox: inactive

What do the screens show for `COc1ccc(C(=O)/C(Br)=C/C(=O)O)cc1`?
MCF10A rereplic: 21.1µM*; SW480 rerep: inconclusive; Gal4-VP16 FLuc: -12.1%; RORg inh: inconclusive

What do the screens show for `C[C@@H]1C(c2ccccc2)=NN(c2ccccc2)[C@H]1C(=O)N1CCOC1=O`?
KB-3-1 tox: inactive; MCF10A rereplic: 9.5%; KB-V1 cytotox: inactive; SW480 rerep: inconclusive; Gal4-VP16 FLuc: 7.6%; RORg inh: 28.8%

How did CCc1nnc(N/N=C/c2ccc(N3CCC(C)CC3)c([N+](=O)[O-])c2)n1N do in these assays?
KB-3-1 tox: inactive; MCF10A rereplic: inconclusive; KB-V1 cytotox: inconclusive; SW480 rerep: inconclusive; Gal4-VP16 FLuc: inconclusive; RORg inh: 10µM*

Results for Cc1ccccc1N=Cc1cccc(O)c1O ?
KB-3-1 tox: inactive; MCF10A rereplic: inconclusive; KB-V1 cytotox: inconclusive; SW480 rerep: 6.51µM*; Gal4-VP16 FLuc: -6.2%; RORg inh: -30.1%
